From the supplement of paper PMC3334620 come the findings set out here.

Over roughly 33,000 sequences, “E-score (-0.5 to 0.5)” has its median near -0.054; the highest 2% begin near 0.35. For the sample, the highest values were picked, then their nearest neighbours and some sequences at random.

In this assay the target is T1, Stb5 (UniProt P38699).
T1 sequence: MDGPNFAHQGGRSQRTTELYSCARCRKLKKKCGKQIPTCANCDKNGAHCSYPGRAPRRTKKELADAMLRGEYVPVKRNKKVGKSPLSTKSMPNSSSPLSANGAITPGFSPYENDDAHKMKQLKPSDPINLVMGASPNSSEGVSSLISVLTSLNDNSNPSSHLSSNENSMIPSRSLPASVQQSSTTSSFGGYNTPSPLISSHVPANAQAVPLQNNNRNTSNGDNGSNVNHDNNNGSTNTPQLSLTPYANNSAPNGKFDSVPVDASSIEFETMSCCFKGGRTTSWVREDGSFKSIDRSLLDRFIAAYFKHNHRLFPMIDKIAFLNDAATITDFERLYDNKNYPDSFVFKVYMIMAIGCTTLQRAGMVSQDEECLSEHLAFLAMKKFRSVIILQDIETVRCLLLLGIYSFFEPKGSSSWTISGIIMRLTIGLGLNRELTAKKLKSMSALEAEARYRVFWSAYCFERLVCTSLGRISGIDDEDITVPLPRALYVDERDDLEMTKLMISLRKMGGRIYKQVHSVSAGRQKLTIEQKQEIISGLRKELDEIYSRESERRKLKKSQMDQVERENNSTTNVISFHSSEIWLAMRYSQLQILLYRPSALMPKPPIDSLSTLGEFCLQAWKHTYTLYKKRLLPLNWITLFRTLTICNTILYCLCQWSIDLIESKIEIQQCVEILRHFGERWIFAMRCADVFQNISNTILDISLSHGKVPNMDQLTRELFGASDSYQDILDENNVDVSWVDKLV
Kind of assay: PBM E-score (8-mer binding enrichment) (E-score (-0.5 to 0.5)); higher = stronger / more preferred TF binding. Conditions: protein concentration: 200 nM; construct: GST-full length. As to the method: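 Universal 'all 10-mer' protein binding microarrays (Agilent AMADID 015681) probed with GST-tagged S. cerevisiae TFs (full-length or DBD) made by in vitro transcription/translation (PURExpress), about 100-200 nM. Bound TF was detected with fluorescent anti-GST. Each ungapped 8-mer (which stands for itself and its reverse complement) is scored by the PBM enrichment score (E-score), a modified Wilcoxon-Mann-Whitney statistic from -0.5 to +0.5, computed with the Universal PBM Analysis Suite. Scale: above 0.35 generally sequence-specific binding.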
As to TCGCTCCA, the “PBM E-score” value was -0.126.
As for AAAAAGAA, the figure is 0.175; as for CAGCTGAG, -0.231; as for CGTGTCCC, -0.0774.
To AAATGCTA belongs -0.223; to CAGCCATA, -0.263.
To TAGGTCCA belongs -0.0733.
Take CGGGCGGC: the “PBM E-score” value was 0.308.
To GAGTTCGC belongs 0.0473; to AACGAGGG, -0.19.
ACTCCGGG: the “PBM E-score” value was found to be 0.327.
To CACCGTTA belongs 0.367; to CCTTTTGA, -0.106.
As for CGCATTTC, the figure is -0.0467; as for CGACCGCC, 0.255; as for CCGCGGTC, 0.32.
For AAAAGCAT, the “PBM E-score” value was -0.0942.
To GCTCCGCA belongs 0.173; to AGAGTTAA, -0.131; to CAAGGCCG, 0.236.
As for AGACCCGA, the figure is 0.287; as for CGACACCG, 0.371; as for ATACCCCG, 0.392.
To AGCGGCAG belongs 0.276; to CCGCCCCC, 0.335.
Turning to ATACCGCA, the “PBM E-score” value is 0.325.
Take GCTCCGCC: the “PBM E-score” value is 0.347.
To AGCGGACA belongs 0.393.
As for CGGTCGGA, the figure is 0.313.
As for ACCACCGC, the figure is 0.391.
CCTCCGCC: the “PBM E-score” value amounted to 0.223.
As to ACGCTCCG, the “PBM E-score” value is 0.174.
As for AGTTCCGA, the figure is 0.374; as for CTTATCAA, -0.125.
Consider CGAGTTAC, for which the “PBM E-score” value was -0.104.
In the case of CACCGTCC, the “PBM E-score” value is 0.407.
On to AGGTTTTA, for which the “PBM E-score” value is 0.0721.
As to GCCCCCGC, the “PBM E-score” value was 0.256.
As for GTCGCCGA, the figure is 0.19.
As for CGGTATCA, the “PBM E-score” value is 0.364.
As for AGTCGGCG, the figure is 0.239.
To ACCCTGTG belongs -0.19; to AGCGGTTA, 0.122.
With CTGGCCAC, the “PBM E-score” value was -0.199.
As to CTGTCCGA, the “PBM E-score” value is 0.201.
To ACCTCACA belongs -0.181.
As for CGGGTCTC, the figure is 0.151.
With AATCTCCC, the “PBM E-score” value is -0.0498.
To AAACCTCT belongs 0.015.
To AGCATCGC belongs 0.0104; to ATCCCCCC, -0.0842; to GCGCGGAC, 0.292.
To AAGCGCCT belongs 0.0194; to TGACGTCA, 0.158; to GCACCTCA, -0.199.
As for CGGACGTA, the “PBM E-score” value amounted to 0.407.
To AACGTCCC belongs -0.0635.
To ACGGAGCG belongs 0.299; to ATCGGCGC, 0.291; to ACTGCGCG, 0.122.
With ACGGTTGA, the “PBM E-score” value worked out at -0.165.
As for GAGATTGC, the figure is -0.0088; as for CAAGTCCC, 0.00375.
To AAACAGAC belongs -0.131; to AACCGATC, 0.106; to AGCTATCG, -0.103.
To CACCGAGG belongs 0.23.
In the case of CGTGTTTA, the “PBM E-score” value was 0.112.
With AAATCCGG, the “PBM E-score” value was 0.376.
To CAAACACC belongs 0.352.
As for ATCTGGTC, the figure is -0.153; as for AACACCGG, 0.474.
For the sequence CACCCCGC, the “PBM E-score” value was 0.394.
To CGGAGGTA belongs 0.434; to ACTAGACA, -0.184.
As for ACCGCCAA, the “PBM E-score” value was 0.276.
To AGTCCGAT belongs 0.414; to CTGCTAGA, 0.0321.
To GGGTGACA belongs 0.0889; to AGCGGTGC, 0.396.
Turning to CATCCGAC, the “PBM E-score” value came to 0.288.
As for ACCCGACG, the figure is 0.287; as for GAAGAATA, -0.123; as for AGTCGGTA, 0.36.
Turning to CCGACAGC, the “PBM E-score” value amounted to 0.341.
As for CGTCGGAG, the figure is 0.343.
To ACAGCACT belongs -0.196; to AATCGGGC, 0.209.
